High-throughput results (PubChem)
The entries come from a sample that favours hits as a whole.
Artemis inh – Artemis (human) endonuclease inhibition | Q96SD1 | recombinant Artemis, quenched FAM hairpin cleavage fluorescence | inhibition, % at 10 µM | 0.78% of 30,000 active | AID 686954;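 active = at 10 µM dose, at least 30% inhibition, measured as corrected fluorescence normalized to stimulator and neutral control wells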
Target sequence (Q96SD1 whole entry, looked up): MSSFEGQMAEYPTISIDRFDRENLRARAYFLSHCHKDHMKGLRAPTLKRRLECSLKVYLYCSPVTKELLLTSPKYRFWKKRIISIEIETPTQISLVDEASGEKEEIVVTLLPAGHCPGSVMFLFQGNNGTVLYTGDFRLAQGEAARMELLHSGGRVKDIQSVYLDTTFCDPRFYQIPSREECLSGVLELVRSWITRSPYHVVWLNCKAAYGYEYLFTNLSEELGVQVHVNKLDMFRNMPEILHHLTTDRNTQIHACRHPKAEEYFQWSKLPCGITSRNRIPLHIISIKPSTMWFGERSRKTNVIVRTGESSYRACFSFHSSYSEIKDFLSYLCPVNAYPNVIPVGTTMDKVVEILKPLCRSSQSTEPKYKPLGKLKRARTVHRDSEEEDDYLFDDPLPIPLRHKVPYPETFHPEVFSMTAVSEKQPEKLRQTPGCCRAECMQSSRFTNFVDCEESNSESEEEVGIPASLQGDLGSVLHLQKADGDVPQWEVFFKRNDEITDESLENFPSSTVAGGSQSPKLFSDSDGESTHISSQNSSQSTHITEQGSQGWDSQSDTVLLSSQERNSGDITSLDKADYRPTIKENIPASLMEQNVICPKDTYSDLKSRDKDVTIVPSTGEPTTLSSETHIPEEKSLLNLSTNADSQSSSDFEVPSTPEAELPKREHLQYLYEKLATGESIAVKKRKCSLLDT
Large screens that a line does not name were inactive.

O=C(Nc1nc2n(n1)C(c1ccccc1)CC(c1ccc(Cl)cc1)N2)c1ccco1 (stereo not drawn)	Artemis inh 31
CCOc1cccc(-c2nn3c(-c4cc(C)[nH]n4)nnc3s2)c1	none
CCCN(CC1CC1)c1nc(N)c2c(N)nc(OC)cc2c1C#N	Artemis inh 49
Cc1ccc(/C(O)=C2\C(=O)C(=O)N(c3cc(C)on3)C2c2cccc(Br)c2)cc1 (stereo not drawn)	none
Cc1ccc(-c2cc(C(=O)NCc3ccco3)c3ccccc3n2)o1	none
CCn1c(NN)nc2sc3c(c2c1=O)CCC3	none
Cc1cc(NS(=O)(=O)c2ccc(NC(NC(=O)C(C(F)(F)F)C(F)(F)F)(C(F)(F)F)C(F)(F)F)cc2)no1	none
CCCCCC(C(=O)O)C(C)CC(=O)NC1CCCCC1 (stereo not drawn)	none
COC(=O)c1ccc(C2/C(=C(/O)c3ccc(OC(C)C)cc3)C(=O)C(=O)N2c2cc(C)on2)cc1 (stereo not drawn)	Artemis inh 32
CCOC(=O)N1CCN(c2nc3ccccc3nc2C(C#N)S(=O)(=O)c2ccc(C)cc2)CC1 (stereo not drawn)	Artemis inh 33
O=C(O)CC(C(=O)O)c1cn(Cc2ccccc2)c2ccccc12 (stereo not drawn)	none
C=CCOC(=O)C(C#N)c1nc2ccccc2nc1N1CCN(c2ccccc2OC)CC1 (stereo not drawn)	none
Cc1noc(C)c1CSc1nc2ccccc2nc1NS(=O)(=O)c1ccc(Cl)cc1	Artemis inh 33
Nc1nc(-c2ccc(Br)s2)c(Br)s1	none
CCOc1cc2c(C#N)c(N3CCOCC3)nc(N)c2c(N)n1	none
N#Cc1c(C(F)(F)F)cc(-c2ccccc2)nc1SCc1nc(N)nc(N2CCOCC2)n1	none
O=C(N/N=C\c1ccc(F)cc1)c1csnn1	none
COc1cccc(OC)c1-c1nn2c(-c3cc(-c4ccccc4)n[nH]3)nnc2s1	Artemis inh 80
CCN(CC)c1ccc(NC(=O)CSc2nc3ccccc3c(=O)[nH]2)cc1	none
CCOC(=O)CSc1nc2sc3c(c2c(=O)n1C1CCCCC1)CCN(C)C3	none
CCN1CCN(C(=O)CN2C(=O)c3cccc4cccc2c34)CC1	none
N#Cc1c(NCCN)nc(-c2ccccc2)c2c1CCCC2	none
O=S(=O)(Nc1nc2ccccc2nc1NCc1ccco1)c1ccc(Cl)cc1	none
Cc1cc(C)n(-c2nc(NCCCO)c3c4c(sc3n2)CCCC4)n1	Artemis inh 33
Cc1[nH]c2ccc(Br)cc2c(=O)c1CN1CCOCC1	none
Cn1cc(CC(=O)N2CCN(c3ccc(Cl)cc3)CC2)c2ccccc21	none
Cc1cc(NC(=O)NC2CCCN2S(=O)(=O)c2ccc(Cl)cc2)no1 (stereo not drawn)	none
N#Cc1c(-c2ccccc2)c(-c2ccccc2)nn(CC(=O)NNC(=O)Nc2ccc(Cl)c(Cl)c2)c1=O	Artemis inh 30
O=C1CC(c2ccccc2)n2nc(NC(=O)C3CCCO3)nc2N1 (stereo not drawn)	none
Cc1noc(C)c1COC(=O)c1ccc(S(=O)(=O)NCc2ccco2)cc1	none
C=CCn1c(CNc2ccc(C)cc2)nnc1SCC(=O)N/N=C/c1ccc(O)cc1	none
O=C(c1cnccn1)N1CCN(C/C=C/c2ccccc2)CC1	none
S=c1[nH]nc(CSc2nc3ccccc3s2)n1C1CCCCC1	none
CSc1nc2ccc(NS(=O)(=O)c3ccc4c(c3)OCCO4)cc2s1	Artemis inh 34
Cc1ccc(-c2cc(C(=O)n3cnc4ccccc43)c3ccccc3n2)cc1C	none
COC(=O)CN(C(=O)CSc1nnc(-c2cccc(OC)c2)o1)c1ccc(OC)cc1	Artemis inh 34
CN1/C(=N\O)c2cccc3cccc1c23	Artemis inh 38
CSc1nc(C)c2c(n1)N(c1ccc(C(C)C)cc1)CC2	none
O=S(=O)(Nc1ncnc2sc3c(c12)CCC3)c1ccc(Cl)s1	none
CC(=O)c1sc2nc(-c3cccs3)cc(C(F)(F)F)c2c1N	none
Cc1csc(NC(=O)Cc2c[nH]c3ccccc23)n1	none
COc1ccccc1Nc1nc(C)cc(C)c1C(N)=O	none
Cc1cc(/C=N/n2cnnc2)c(C)n1-c1ccccc1	none
CC1CC(c2ccccc2)n2nc(NC(=O)CCc3ccccc3)nc2N1 (stereo not drawn)	none
Cc1cc(C)c(N2CCN(S(=O)(=O)N3CCCCCC3)CC2)c(C)c1	none
Cc1cc(S(=O)(=O)Nc2nc(CN3CCOCC3)nc3sc4c(c23)CCCC4)ccc1F	none
Cc1cccc(C)c1N1CCN(c2ccc3nnc(C(F)(F)F)n3n2)CC1	none
CC(=O)c1ccc(C(C)(C)c2ccc(C(C)=O)s2)s1	none
Clc1ccc(Nc2ccc(-n3ccnc3)nn2)cc1Cl	none
CCNC(=O)CN1c2cccc3cccc(c23)S1(=O)=O	none
O=c1oc2ccccc2n1CSc1nc2ccccc2s1	none
Cc1cc(NS(=O)(=O)c2ccc(Nc3nc(-c4sc(N)nc4C)cs3)cc2)no1	Artemis inh 59
Cc1cc(C)n(-c2nc(NCCO)c3c4c(sc3n2)CCCC4)n1	none
Cc1cc(-c2nnc3sc(-c4ccc(Cl)cc4Cl)nn23)n[nH]1	none
CC(C)N(CCCNC(=O)C1CCN(S(=O)(=O)N2CCOCC2)CC1)Cc1ccccc1	none
O=[N+]([O-])c1ccc(-c2nc(-c3cccs3)c(-c3cccs3)[nH]2)cc1	none
